In PubChem BioAssay (EPA / NIEHS):
Results filed as inconclusive are left out. Activity calls are given as the source filed them. How the source made its calls: active means hit-call score of the fitted dose curve at least 0.9, where 1 is the maximum; inconclusive means response in the unintended direction; inactive means score below 0.9.

Tests used:
[1] = TOX21_p53_BLA_p2_viability: Viability Assessment in the Tox21 HCT-116 p53 Agonism Beta-lactamase Assay, Phase 2 (AID 2283591);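 further: compound exposure lasted 16 h at 37 °C; actives lower the ATP signal meaning cytotoxicity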
Procedure, shortened: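 HCT-116 p53-bla cells (4000/well) rested 5 h at 37C, then received compounds in DMSO (217-fold dilution) for 16 h at 37C, 5% CO2. After the CCF4 read, CellTiter-Glo was added; ATP luminescence was read after 30 min at room temperature.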

[2] = biological target: Cellular tumor antigen p53 (Homo sapiens) (UniProt P04637); experiment: TOX21_p53_BLA_p2_ratio: Tox21 HCT-116 p53 Agonism Beta-lactamase Assay, Ratio, Phase 2 (AID 2283592)
Procedure, shortened: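 Read-out is the blue/green (460/530 nm, 405 nm excitation) ratio after 2 h CCF4-AM loading, fitted as gain versus DMSO. Compounds, pinned at 217-fold dilution from DMSO stocks, stayed 16 h on HCT-116 beta-lactamase reporter cells seeded 5 h earlier.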

[3] = biological target: Cellular tumor antigen p53 (Homo sapiens) (UniProt P04637); experiment: TOX21_p53_BLA_p3_ratio: Tox21 HCT-116 p53 Agonism Beta-lactamase Assay, Ratio, Phase 3 (AID 2283596)
Procedure, shortened: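 Cells were seeded at 4000/well, rested 5 h at 37C, then dosed with DMSO compound solutions (217-fold dilution) for 16 h. CCF4-AM substrate was loaded for 2 h at room temperature, and the 460/530 nm emission ratio was fitted for gain of signal versus DMSO.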

[4] = TOX21_p53_BLA_p4_viability: Viability Assessment in the Tox21 HCT-116 p53 Agonism Beta-lactamase Assay, Phase 4 (AID 2283597);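 further: hits lower the luminescence signal meaning cytotoxicity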
Procedure, shortened: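 Cytotoxicity as reduced cellular ATP (CellTiter-Glo luminescence, 30 min room temperature), measured in the same wells following the CCF4 FRET p53 reading. Human HCT-116 cells received compounds in DMSO (217-fold dilution) for 16 h.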

[5] = TOX21_p53_BLA_p3_viability: Viability Assessment in the Tox21 HCT-116 p53 Agonism Beta-lactamase Assay, Phase 3 (AID 2283593);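 further: cells exposed to compound for 16 h before reading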
Procedure, shortened: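 HCT-116 cells (4000/well) rested 5 h at 37C, then got DMSO compounds by pin tool (217-fold dilution) for 16 h at 37C, 5% CO2. After the bla read, CellTiter-Glo was added and luminescence read at 30 min, room temperature.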

[6] = biological target: Cellular tumor antigen p53 (Homo sapiens) (UniProt P04637); experiment: TOX21_p53_BLA_p4_ratio: Tox21 HCT-116 p53 Agonism Beta-lactamase Assay, Ratio, Phase 4 (AID 2283601)
Procedure, shortened: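 HCT116 cells carrying an inducible beta-lactamase reporter were plated at 4000 cells/well, rested 5 h, then exposed to compounds in DMSO (217-fold dilution) for 16 h at 37C. CCF4-AM substrate was loaded 2 h at room temperature; 460/530 nm emission ratio scored gain-of-signal versus DMSO.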

[7] = TOX21_p53_BLA_p5_viability: Viability Assessment in the Tox21 HCT-116 p53 Agonism Beta-lactamase Assay, Phase 5 (AID 2283600)
Procedure, shortened: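 Viability came from CellTiter-Glo ATP luminescence, read after 30 min at room temperature. Before this, HCT-116 p53-bla cells (4000/well) had 16 hours of compound exposure at 37C, with DMSO stocks diluted 217-fold on transfer.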

[8] = biological target: Cellular tumor antigen p53 (Homo sapiens) (UniProt P04637); experiment: TOX21_p53_BLA_p5_ratio: Tox21 HCT-116 p53 Agonism Beta-lactamase Assay, Ratio, Phase 5 (AID 2283599)
Procedure, shortened: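 HCT-116 cells carrying a p53-inducible beta-lactamase reporter were seeded at 4000 cells/well and dosed after 5 h with compound in DMSO (217-fold dilution). After 16 h at 37C, CCF4-AM substrate was added for 2 h, and the 460/530 nm emission ratio was scored as gain-of-signal versus DMSO.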

[9] = ACEA_ER_AUC_viability: ACEA Biosciences xCELLigence Real-Time Cell Analysis on Estrogen Receptor Agonism for Viability (AID 2283782);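 further: hit means loss of impedance signal meaning reduced cell growth or viability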
Procedure, shortened: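 Continuous-exposure impedance cell analysis uses T-47D cells in charcoal-stripped serum, eight 1:4 dilutions topping at 100 uM final, biological duplicate. Area under the growth curve at 80 h is fitted against DMSO baseline.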

Measured: outcome

Sequence of Cellular tumor antigen p53 (Homo sapiens) (P04637 whole entry, looked up): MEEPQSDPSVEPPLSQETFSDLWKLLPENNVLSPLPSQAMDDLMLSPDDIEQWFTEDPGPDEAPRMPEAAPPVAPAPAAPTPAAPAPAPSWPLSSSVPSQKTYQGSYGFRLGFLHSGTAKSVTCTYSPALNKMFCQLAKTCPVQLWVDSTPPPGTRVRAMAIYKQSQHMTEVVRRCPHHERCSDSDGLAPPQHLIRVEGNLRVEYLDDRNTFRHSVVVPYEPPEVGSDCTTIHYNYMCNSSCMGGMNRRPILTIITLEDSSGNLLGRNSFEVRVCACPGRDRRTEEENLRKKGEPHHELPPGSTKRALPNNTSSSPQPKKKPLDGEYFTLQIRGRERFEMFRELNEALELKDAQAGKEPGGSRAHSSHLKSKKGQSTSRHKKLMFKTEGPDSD

Cc1nc2n(c(=O)c1CCN1CCC(c3noc4cc(F)ccc34)CC1)CCCC2
inactive: [1] | [2] | [3] | [4]

C[C@]12CC[C@@H]3c4ccc(OS(=O)(=O)O)cc4CC[C@H]3[C@@H]1CCC2=O
inactive: [1] | [2] | [5] | [6]

CCOC(=O)c1ncn2c1CN(C)C(=O)c1cc(F)ccc1-2
inactive: [1] | [2] | [5] | [7]

OCC=CCO
inactive: [1] | [2] | [3] | [4]

COc1ccc(C2C(=O)c3ccccc3C2=O)cc1
inactive: [1] | [2] | [5] | [7] | [6]

CN(C)CCOC(c1ccc(Cl)cc1)c1ccccn1 (configuration not stated)
inactive: [1] | [2] | [3] | [4] | [8]

O=C(OC1C[C@H]2CC[C@@H](C1)[N+]21CCCC1)C(O)(c1ccccc1)c1ccccc1 (some centres not stated)
inactive: [1] | [2] | [5] | [6]

CC(=O)OCC(=O)[C@@]1(O)[C@H](OC(C)=O)C[C@H]2[C@@H]3CCC4=CC(=O)C=C[C@]4(C)[C@@]3(F)[C@@H](O)C[C@@]21C
inactive: [1] | [2] | [3] | [4]

CCOC(=O)[C@H](CCc1ccccc1)N[C@H]1CS[C@H](c2cccs2)CN(CC(=O)O)C1=O
inactive: [1] | [2] | [3]

CN(C)CCCNCCC#N
not listed: [3] | [4] | [8]
inactive: all other assays above

CC(=O)Nc1ccc(N)cc1
inactive: [1] | [2] | [5] | [6]
